Results published in PubChem BioAssay (EPA / NIEHS).
Where a structure was tested more than once in an assay, its records may differ in their call. Calls of active or inactive are those of the source. How the source made its calls: active means hit-call score of the fitted dose curve at least 0.9, where 1 is the maximum; inactive means score below 0.9.

Experiments:
[1] = ATG_GLI_CIS: Attagene CIS-FACTORIAL HepG2 Assay for human Zinc Finger Protein GLI1 (AID 2282945); details: HepG2, Attagene cis-factorial reporter mRNA, GLI element; actives raise or lower the signal
Method in brief: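 HepG2 cells transiently transfected with cis-promoter multiplexed reporter units report endogenous transcription factor activity. After 24 h chemical exposure, reporter mRNA was quantified by RT-PCR, 6-FAM labelling, HpaI digestion and capillary electrophoresis, with bidirectional fitting against DMSO.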

[2] = ATG_GRE_CIS: Attagene CIS-FACTORIAL HepG2 Assay for human Glucocorticoid Response Elements (GRE) (AID 2282947); details: HepG2 GRE cis-reporter, Attagene multiplex mRNA; actives raise or lower the signal
Method in brief: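 Following 24 h chemical exposure of transiently transfected HepG2 cells, total RNA was reverse-transcribed and reporter cDNA amplified, fluorescently labelled and sized by capillary electrophoresis. Signal gain or loss was fitted relative to DMSO vehicle.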

[3] = ATG_ISRE_CIS: Attagene CIS-FACTORIAL HepG2 Assay for human Interferon Regulatory Factor 1 (IRF1) binding to an Interferon-Stimulated Response Element (ISRE) (AID 2282948); details: HepG2 ISRE cis-reporter (Attagene), mRNA transcription readout; actives raise or lower the signal
Method in brief: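 Quantitation relies on labelled RT-PCR fragments separated by capillary electrophoresis. Human HepG2 cells bearing cis-promoter reporter constructs were treated 24 h; DMSO served as baseline for bidirectional fitting.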

[4] = ATG_M_32_CIS: Attagene CIS-FACTORIAL HepG2 Assay for M32 Transcription Factor (Internal Marker) (AID 2282949); details: HepG2 Attagene cis-factorial M32 reporter, mRNA; actives raise or lower the signal;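 further: background control marker of the multiplexed CIS panel rather than a real target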
Method in brief: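 Fluorescent capillary electrophoresis peaks of HpaI-digested, FAM-labelled RT-PCR reporter products give the signal. Source: transiently transfected human liver HepG2 cells, 24 h after chemical dosing; bidirectional fitting against DMSO.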

[5] = ATG_M_06_CIS: Attagene CIS-FACTORIAL HepG2 Assay for M06 Transcription Factor (Internal Marker) (AID 2282950); details: HepG2 Attagene CIS-FACTORIAL M06 internal marker reporter; actives raise or lower the signal
Method in brief: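 Read-out is fluorescence of labelled reporter cDNA fragments resolved by capillary electrophoresis after RT-PCR. Cells: HepG2 carrying transfected cis-promoter reporter units, treated 24 h. Gain or loss of signal fitted relative to DMSO.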

[6] = target: Hypoxia-inducible factor 1-alpha (Homo sapiens) (UniProt Q16665); experiment: ATG_HIF1a_CIS: Attagene CIS-FACTORIAL HepG2 Assay for human Hypoxia Inducible Factor 1 (HIF1A) (AID 2282951); details: HepG2 Attagene cis-factorial HIF1a reporter transcription; actives raise or lower the signal
Hypoxia-inducible factor 1-alpha (Homo sapiens), sequence (Q16665 whole entry, looked up): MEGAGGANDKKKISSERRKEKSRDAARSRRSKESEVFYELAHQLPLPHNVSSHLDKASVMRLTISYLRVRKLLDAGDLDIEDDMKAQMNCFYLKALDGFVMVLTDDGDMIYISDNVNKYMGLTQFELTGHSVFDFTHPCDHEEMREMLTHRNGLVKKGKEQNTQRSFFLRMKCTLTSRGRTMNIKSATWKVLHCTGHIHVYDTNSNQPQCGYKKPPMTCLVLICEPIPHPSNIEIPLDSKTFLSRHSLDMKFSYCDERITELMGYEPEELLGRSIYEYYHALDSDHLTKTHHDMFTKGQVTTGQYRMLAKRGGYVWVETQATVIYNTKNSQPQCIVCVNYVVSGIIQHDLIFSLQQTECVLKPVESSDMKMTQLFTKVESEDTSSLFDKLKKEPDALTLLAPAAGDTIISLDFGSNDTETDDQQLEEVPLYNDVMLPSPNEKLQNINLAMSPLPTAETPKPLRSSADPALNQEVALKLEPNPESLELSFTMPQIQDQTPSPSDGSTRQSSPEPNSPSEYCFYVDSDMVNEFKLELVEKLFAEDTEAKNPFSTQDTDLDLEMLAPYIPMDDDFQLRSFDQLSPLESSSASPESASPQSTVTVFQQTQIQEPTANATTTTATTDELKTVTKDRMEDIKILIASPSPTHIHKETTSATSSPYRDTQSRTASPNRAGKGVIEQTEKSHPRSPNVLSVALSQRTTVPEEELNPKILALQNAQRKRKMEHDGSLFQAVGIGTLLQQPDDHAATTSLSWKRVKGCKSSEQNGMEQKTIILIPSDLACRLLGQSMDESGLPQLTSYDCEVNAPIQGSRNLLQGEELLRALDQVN
Method in brief: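 Measures endogenous transcription-factor activity through cis-regulated reporter mRNA in HepG2. Cells dosed 24 h; transcripts quantified by RT-PCR with 6-FAM-labelled products separated by capillary electrophoresis; DMSO serves as negative control.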

[7] = target: Heat shock factor protein 1 (Homo sapiens) (UniProt Q00613); experiment: ATG_HSE_CIS: Attagene CIS-FACTORIAL HepG2 Assay for human Heat Shock Transcription Factor 1 (HSE) (AID 2282953); details: HepG2 HSE cis-reporter, Attagene RNA transcription; actives raise or lower the signal
Heat shock factor protein 1 (Homo sapiens), sequence (Q00613 whole entry, looked up): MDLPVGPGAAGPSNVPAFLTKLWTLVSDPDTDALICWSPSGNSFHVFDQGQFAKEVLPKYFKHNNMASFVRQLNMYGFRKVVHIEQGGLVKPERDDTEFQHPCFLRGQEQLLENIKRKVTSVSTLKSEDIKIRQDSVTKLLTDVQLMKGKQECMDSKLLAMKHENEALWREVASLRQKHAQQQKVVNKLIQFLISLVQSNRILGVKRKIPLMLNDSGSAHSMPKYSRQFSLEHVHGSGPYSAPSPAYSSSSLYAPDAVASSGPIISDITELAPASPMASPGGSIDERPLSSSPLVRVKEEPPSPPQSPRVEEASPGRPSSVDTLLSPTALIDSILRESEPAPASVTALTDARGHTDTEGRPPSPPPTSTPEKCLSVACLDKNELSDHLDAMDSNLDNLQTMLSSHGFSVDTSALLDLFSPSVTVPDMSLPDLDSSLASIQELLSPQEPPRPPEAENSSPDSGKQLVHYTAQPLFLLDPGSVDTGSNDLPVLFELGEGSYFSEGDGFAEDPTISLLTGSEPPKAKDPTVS
Method in brief: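 HepG2, transient MRTU transfection, cis-promoter reporters (endogenous TF activity). 24 h compound. RNA → oligo(dT) RT → PCR → 6-FAM primer extension → HpaI cut → CE. Bidirectional fit vs DMSO.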

[8] = ATG_MRE_CIS: Attagene CIS-FACTORIAL HepG2 Assay for human Metal Responsive Element (MRE) (AID 2282954); details: HepG2 MRE cis-reporter transcription, Attagene multiplex; actives raise or lower the signal
Method in brief: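 Step one: transfect HepG2 with cis-regulated reporter units. Step two: dose 24 h. Step three: isolate RNA, RT-PCR, 6-FAM label, HpaI digest, capillary electrophoresis. Fit bidirectionally to DMSO.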

[9] = ATG_PBREM_CIS: Attagene CIS-FACTORIAL HepG2 Assay for human Phenobarbital-responsive Enhancer Module (PBREM) (AID 2282955); details: HepG2 PBREM cis-reporter, Attagene multiplexed transcription; actives raise or lower the signal
Method in brief: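 Fluorescence of labelled reporter cDNA fragments, resolved by capillary electrophoresis, gives mRNA induction in transfected HepG2 cells treated for 24 h; DMSO serves as negative control and baseline.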

[10] = target: Paired box protein Pax-6 (Homo sapiens) (UniProt P26367); experiment: ATG_Pax6_CIS: Attagene CIS-FACTORIAL HepG2 Assay for human Paired Box 6 (PAX6) (AID 2282956); details: HepG2 CIS-FACTORIAL PAX6 reporter transcription, RNA readout; actives raise or lower the signal
Paired box protein Pax-6 (Homo sapiens), sequence (P26367 whole entry, looked up): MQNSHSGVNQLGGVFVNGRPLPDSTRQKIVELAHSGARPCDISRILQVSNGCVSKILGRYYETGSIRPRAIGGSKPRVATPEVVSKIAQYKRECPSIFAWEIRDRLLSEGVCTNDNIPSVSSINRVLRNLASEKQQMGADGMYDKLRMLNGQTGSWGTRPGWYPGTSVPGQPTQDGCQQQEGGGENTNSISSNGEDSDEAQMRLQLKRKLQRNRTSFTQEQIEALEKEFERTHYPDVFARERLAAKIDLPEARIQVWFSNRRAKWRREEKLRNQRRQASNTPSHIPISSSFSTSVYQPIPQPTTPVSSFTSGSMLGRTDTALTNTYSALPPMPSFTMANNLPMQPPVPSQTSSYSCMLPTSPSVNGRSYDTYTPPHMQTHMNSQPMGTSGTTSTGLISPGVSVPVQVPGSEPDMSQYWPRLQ
Method in brief: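 After twenty-four hours of chemical exposure, transfected HepG2 cells are harvested for RNA. Cis-promoter reporter transcripts are amplified, fluorescently labelled and sized by capillary electrophoresis, with gain and loss of signal scored against DMSO.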

[11] = ATG_PXRE_CIS: Attagene CIS-FACTORIAL HepG2 Assay for human Pregnane X Receptor Element (PXRE) (AID 2282957); details: HepG2 Attagene CIS-FACTORIAL PXRE reporter, mRNA; actives raise or lower the signal
Method in brief: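 Transfect HepG2 with MRTUs (cis promoter elements); dose chemical, incubate 24 h; isolate RNA, RT with oligo(dT), PCR, 6-FAM label, HpaI cut, CE. Gain/loss fit vs DMSO.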

[12] = ATG_Sox_CIS: Attagene CIS-FACTORIAL HepG2 Assay for human SRY-box transcription factor (SOX) (AID 2282960); details: HepG2 Attagene cis-factorial SOX reporter, mRNA; actives raise or lower the signal
Method in brief: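 Transient MRTU transfection of HepG2; 24 h compound incubation; TriZol RNA, oligo(dT) RT, PCR, 6-FAM primer extension, HpaI cut, CE. Bidirectional fit, DMSO = baseline.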

[13] = target: Transcription factor Sp1 (Homo sapiens) (UniProt P08047); experiment: ATG_Sp1_CIS: Attagene CIS-FACTORIAL HepG2 Assay for human Specificity Protein 1 (Sp1) (AID 2282961); details: HepG2 Sp1 cis-reporter transcription, actives raise or lower the signal
Transcription factor Sp1 (Homo sapiens), sequence (P08047 whole entry, looked up): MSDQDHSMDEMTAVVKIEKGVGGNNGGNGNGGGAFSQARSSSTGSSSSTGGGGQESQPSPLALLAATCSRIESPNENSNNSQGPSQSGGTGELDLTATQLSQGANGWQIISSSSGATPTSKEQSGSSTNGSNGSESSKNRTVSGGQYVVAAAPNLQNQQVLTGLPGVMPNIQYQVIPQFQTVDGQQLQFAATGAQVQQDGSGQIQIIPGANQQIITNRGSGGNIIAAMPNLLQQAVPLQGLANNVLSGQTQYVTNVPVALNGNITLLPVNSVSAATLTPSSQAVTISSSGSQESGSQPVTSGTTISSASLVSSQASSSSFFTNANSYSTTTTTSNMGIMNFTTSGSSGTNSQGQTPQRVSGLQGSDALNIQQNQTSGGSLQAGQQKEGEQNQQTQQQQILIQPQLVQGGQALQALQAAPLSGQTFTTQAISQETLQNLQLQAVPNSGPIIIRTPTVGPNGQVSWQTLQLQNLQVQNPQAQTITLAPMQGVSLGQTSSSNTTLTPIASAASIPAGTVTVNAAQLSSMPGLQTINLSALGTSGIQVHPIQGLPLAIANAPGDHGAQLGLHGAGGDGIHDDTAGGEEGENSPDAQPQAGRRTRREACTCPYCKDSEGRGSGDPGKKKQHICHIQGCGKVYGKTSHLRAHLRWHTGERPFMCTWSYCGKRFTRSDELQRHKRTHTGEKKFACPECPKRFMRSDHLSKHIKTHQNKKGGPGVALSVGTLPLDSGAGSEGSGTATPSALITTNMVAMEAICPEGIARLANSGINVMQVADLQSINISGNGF
Method in brief: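 Endogenous Sp1 activity was gauged in human liver HepG2 cells bearing transfected reporter units under a cis-regulating promoter. After 24 h dosing, reporter mRNA was quantified by RT-PCR with capillary electrophoresis, and activity fitted bidirectionally versus DMSO.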

[14] = ATG_SREBP_CIS: Attagene CIS-FACTORIAL HepG2 Assay for human Sterol Regulatory Element Binding (SREBP) (AID 2282962); details: HepG2 Attagene cis-factorial SREBP reporter, mRNA; actives raise or lower the signal
Method in brief: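 Twenty-four hours after chemical dosing of transfected HepG2 cultures, reporter RNA was converted to cDNA, amplified, end-labelled with 6-FAM and resolved by capillary electrophoresis. Responses were fitted relative to DMSO.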

[15] = ATG_TA_CIS: Attagene CIS-FACTORIAL HepG2 Assay for human TA Basal Promoter (AID 2282964); details: HepG2 Attagene CIS-factorial TA basal promoter reporter; actives raise or lower the signal
Method in brief: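 Read-out: fluorescent reporter-transcript fragments resolved by capillary electrophoresis after RT-PCR and HpaI digestion. Source: HepG2 cells carrying transiently transfected multi-reporter cis constructs, treated 24 h. Endpoint fitted bidirectionally relative to DMSO.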

[16] = target: Hepatocyte nuclear factor 6 (Homo sapiens) (UniProt Q9UBC0); experiment: ATG_HNF6_CIS: Attagene CIS-FACTORIAL HepG2 Assay for human Hepatocyte Nuclear Factor 6 (HNF6) (AID 2282952); details: HepG2 Attagene cis-factorial HNF6 reporter transcription; actives raise or lower the signal
Hepatocyte nuclear factor 6 (Homo sapiens), sequence (Q9UBC0 whole entry, looked up): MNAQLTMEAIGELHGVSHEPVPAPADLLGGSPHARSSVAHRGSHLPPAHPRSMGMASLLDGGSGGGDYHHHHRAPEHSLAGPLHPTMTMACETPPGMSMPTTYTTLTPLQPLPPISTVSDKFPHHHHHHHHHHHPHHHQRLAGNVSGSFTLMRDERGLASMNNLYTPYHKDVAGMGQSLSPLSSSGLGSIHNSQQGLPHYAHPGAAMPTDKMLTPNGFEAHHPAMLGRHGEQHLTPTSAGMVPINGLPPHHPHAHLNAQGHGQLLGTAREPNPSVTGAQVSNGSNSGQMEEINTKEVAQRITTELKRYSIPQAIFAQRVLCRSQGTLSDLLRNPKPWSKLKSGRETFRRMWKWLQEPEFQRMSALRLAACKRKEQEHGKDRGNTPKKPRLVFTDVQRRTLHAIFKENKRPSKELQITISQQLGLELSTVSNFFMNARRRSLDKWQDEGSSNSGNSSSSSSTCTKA
Method in brief: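 HepG2, transient MRTU transfection (cis promoters); 24 h chemical exposure; total RNA → oligo(dT) RT → PCR → 6-FAM labelling → HpaI cut → CE; bidirectional fit vs DMSO.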

[17] = ATG_PPRE_CIS: Attagene CIS-FACTORIAL HepG2 Assay for human Peroxisome Proliferator-activated Response Element (PPRE) (AID 2282958); details: HepG2 PPRE cis-element reporter, Attagene transcription factor profiling; actives raise or lower the signal
Method in brief: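 Cells are first transfected transiently with the multiplexed reporter library, then dosed for 24 h. Total RNA is reverse-transcribed, amplified, fluorescently end-labeled and HpaI-cut before capillary electrophoresis; activity is fitted bidirectionally against DMSO controls.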

[18] = ATG_RORE_CIS: Attagene CIS-FACTORIAL HepG2 Assay for human RAR-related Orphan Receptor Element (RORE) (AID 2282959); details: HepG2 Attagene cis-factorial RORE reporter, mRNA; actives raise or lower the signal
Method in brief: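 Cells were HepG2 carrying transfected cis-regulated reporter constructs, dosed for 24 hours. Total RNA was reverse-transcribed and reporter cDNA amplified, fluorescently labeled and sized by capillary electrophoresis. Activity was fitted bidirectionally relative to DMSO.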

[19] = target: Signal transducer and activator of transcription 3 (Homo sapiens) (UniProt P40763); experiment: ATG_STAT3_CIS: Attagene CIS-FACTORIAL HepG2 Assay for human Signal Transducer and Activator of Transcription 3 (STAT3) (AID 2282963); details: HepG2, Attagene cis-factorial STAT3 reporter transcription; actives raise or lower the signal
Signal transducer and activator of transcription 3 (Homo sapiens), sequence (P40763 whole entry, looked up): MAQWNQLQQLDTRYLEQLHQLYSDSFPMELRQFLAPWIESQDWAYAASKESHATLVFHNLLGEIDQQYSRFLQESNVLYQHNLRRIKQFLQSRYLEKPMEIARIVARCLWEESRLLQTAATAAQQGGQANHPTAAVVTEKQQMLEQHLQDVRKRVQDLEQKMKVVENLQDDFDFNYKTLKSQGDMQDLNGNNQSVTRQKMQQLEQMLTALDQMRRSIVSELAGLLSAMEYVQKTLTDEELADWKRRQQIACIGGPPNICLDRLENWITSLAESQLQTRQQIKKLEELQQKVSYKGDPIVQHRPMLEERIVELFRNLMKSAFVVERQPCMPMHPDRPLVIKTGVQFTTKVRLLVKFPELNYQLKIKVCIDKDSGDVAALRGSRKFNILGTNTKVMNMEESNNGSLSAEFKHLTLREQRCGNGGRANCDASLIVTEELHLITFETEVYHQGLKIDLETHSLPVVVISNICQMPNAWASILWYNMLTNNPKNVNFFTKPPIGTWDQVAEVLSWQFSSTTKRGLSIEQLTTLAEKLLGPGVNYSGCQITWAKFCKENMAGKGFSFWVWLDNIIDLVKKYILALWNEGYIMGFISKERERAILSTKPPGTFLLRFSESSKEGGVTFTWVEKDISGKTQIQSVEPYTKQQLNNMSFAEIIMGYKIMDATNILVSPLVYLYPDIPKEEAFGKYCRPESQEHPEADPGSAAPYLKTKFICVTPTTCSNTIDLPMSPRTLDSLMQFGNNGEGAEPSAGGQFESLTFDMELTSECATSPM
Method in brief: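 Transcript-level reporter assay. HepG2 transient MRTU transfection, 24 h exposure, fluorescence detection after RT-PCR and CE; DMSO baseline.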

Measured: AC50

Nc1ccc(N)c([N+](=O)[O-])c1
active: [7] 25.9 µM
inactive: [1] | [2] | [3] | [4] | [5] | [6] | [7] | [8] | [9] | [10] | [11] | [12] | [13] | [14] | [15]

CC=CC(=O)C1=C(C)C=CCC1(C)C
active: [11] 55.4 µM
not listed: [6] | [12]
inactive: all other assays above

CCOc1ccc(NC(C)=O)cc1
not listed: [9] | [14] | [17]
inactive: all other assays above

O=C(O)c1ccc(C(=O)O)c(C(=O)O)c1
not listed: [6]
inactive: all other assays above

CCCC[N+](C)(CCCC)CCCC
not listed: [7]
inactive: all other assays above

[Cu+]
active: [8] 1.09 µM
not listed: [9] | [14] | [17] | [18]
inactive: all other assays above

CC(C)(C)C1CCC(O)CC1 (stereo not drawn)
not listed: [6]
inactive: all other assays above

CCCCOCCOCCO
not listed: [9] | [14] | [17] | [19]
inactive: all other assays above
